According to PubChem BioAssay (NCATS):
“And” between values parts separate entries of the source, which are not always exact repeats. Identical values can stand only once. Records with an inconclusive call do not appear. A call without a number means that no potency is given here. The source holds several records for some structures; these can differ, active in one and inactive in another. The source made the active and inactive calls. Calls come from the whole dose curve; as a rule, active = well fitted inhibition curve with a large enough effect; inconclusive = small, poorly fitted or top-dose-only effect; inactive = flat fitted curve, though single readings scatter.

Legend:
[1] = target: Glutathione peroxidase 1 (Homo sapiens) (UniProt P07203); assay: Primary qHTS Assay for Inhibitors of Recombinant Selenoprotein Glutathione Peroxidase 1 (GPX1) (AID 1845191); conditions: recombinant GPX1, GR-coupled NADPH fluorescence, 15 min; series mostly up to 48.8 µM; note: nearly all actives have a fitted effect of over 65% in size
Glutathione peroxidase 1 (Homo sapiens), sequence (P07203 whole entry, looked up): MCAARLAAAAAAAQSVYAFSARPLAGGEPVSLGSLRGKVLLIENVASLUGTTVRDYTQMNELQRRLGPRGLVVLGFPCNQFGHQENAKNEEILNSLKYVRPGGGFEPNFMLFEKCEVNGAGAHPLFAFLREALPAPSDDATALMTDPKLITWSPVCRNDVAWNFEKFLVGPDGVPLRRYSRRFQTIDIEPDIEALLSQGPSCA
Method in brief: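 GR-coupled assay: compounds preincubated 30 min at room temperature with GPX1, then reaction started with CHP; final 10 nM GPX1, 1 mM GSH, 0.5 mM CHP, 0.5 mM NADPH, 100 nM GR, 0.01% BSA, pH 7.5 Tris buffer. NADPH fluorescence (340/450 nm) read at 0 and 15 min.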

[2] = target: Phospholipid hydroperoxide glutathione peroxidase GPX4 (Homo sapiens) (UniProt P36969); assay: Primary qHTS Assay for Inhibitors of Recombinant Selenoprotein Glutathione Peroxidase 4 (GPX4) (AID 1845192); conditions: recombinant GPX4, GR-coupled NADPH fluorescence, 15 min; series mostly up to 50 µM; note: nearly all actives have a fitted effect of over 65% in size
Phospholipid hydroperoxide glutathione peroxidase GPX4 (Homo sapiens), sequence (P36969 whole entry, looked up): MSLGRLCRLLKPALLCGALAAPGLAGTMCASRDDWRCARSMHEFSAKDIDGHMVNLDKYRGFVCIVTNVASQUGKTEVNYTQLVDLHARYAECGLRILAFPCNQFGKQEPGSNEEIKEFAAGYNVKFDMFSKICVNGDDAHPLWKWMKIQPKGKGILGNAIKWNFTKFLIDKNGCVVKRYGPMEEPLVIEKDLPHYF
Method in brief: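 GR-coupled assay: recombinant GPX4 preincubated 30 min with compound at room temperature; final 200 nM GPX4, 1 mM GSH, 0.5 mM cumene hydroperoxide, 0.5 mM NADPH, 100 nM GR, 0.01% BSA, pH 7.5 Tris. NADPH fluorescence (340/450 nm) read at 0 and 15 min.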

[3] = target: Luciferin 4-monooxygenase (Photinus pyralis) (UniProt P08659); assay: Primary firefly luciferase (FLuc) qHTS assay for identification of artifact compounds. (AID 1845220); conditions: purified firefly luciferase, luminescence, 5 min; series mostly up to 54.1 µM; note: nearly all actives have a fitted effect of over 60% in size
Method in brief: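 D-luciferin and ATP (10 uM each, final) in Tris acetate buffer pH 7.6 were incubated with compounds for 15 min at room temperature. The reaction was started with 10 nM Photinus pyralis luciferase and luminescence read after 5 min. Percent inhibition was fitted to a 4-parameter Hill equation.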
Potency is the fitted concentration of half-maximal effect.

Cn1cnc(-c2cc3nccc(Oc4ccc(NC(=S)NC(=O)Cc5ccccc5)cc4F)c3s2)c1
Potency [1]: inactive | Potency [2]: inactive and 7.18 µM (active) | Potency [3]: inactive

CCN1CCN(c2ccc(Nc3cc(N(C)C(=O)Nc4c(Cl)c(OC)cc(OC)c4Cl)ncn3)cc2)CC1
Potency [1]: inactive | Potency [2]: inactive | Potency [3]: inactive

CNC(=O)c1ccc2c(C(=Nc3cccc(CN(C)C)c3)c3ccccc3)c(O)[nH]c2c1
Potency [1]: inactive | Potency [2]: inactive | Potency [3]: inactive

N#CC1(c2cccc(C(=O)Nc3cc(Oc4ccc5nc(NC(=O)C6CC6)sc5n4)ccc3F)c2Cl)CC1
Potency [1]: inactive | Potency [2]: inactive | Potency [3]: inactive

COc1cc(Nc2nc3ccccc3nc2NS(=O)(=O)c2ccc(NC(=O)c3ccc(C)c(OC)c3)cc2)cc(OC)c1
Potency [1]: inactive | Potency [2]: inactive | Potency [3]: inactive

Cc1cccc2c1CC[C@H](CN1CCC(c3c(Cl)cccc3Cl)CC1)C[C@@H]2O
Potency [1]: inactive | Potency [2]: inactive | Potency [3]: inactive

Cc1cnc(CNC(=O)c2c(=O)c3ccc(N4CCCN(C)CC4)nc3n3c2sc2ccccc23)cn1
outcome [1]: inactive [at 9.52 µM] | activity change, negative = inhibition [2]: -0.552% [at 9.73 µM] (inactive) | activity change, negative = inhibition [3]: 3.83% [at 11.6 µM] (inactive)

Cn1c(=O)c(-c2c(Cl)cccc2Cl)cc2cnc(Nc3cccc(C(=O)O)c3)nc21
Potency [1]: inactive | Potency [2]: inactive | Potency [3]: 0.379 µM (active)

C[C@@H]1CCO[C@H]2Cn3cc(C(=O)NCc4ccc(F)cc4F)c(=O)c(O)c3C(=O)N12
Potency [1]: inactive | Potency [2]: inactive | Potency [3]: inactive

CCn1c(-c2nonc2N)nc2cncc(CNC3CCNCC3)c21
Potency [1]: inactive | Potency [2]: inactive | Potency [3]: inactive

C[C@@H](NC(=O)c1ncnc(N)c1Cl)c1ncc(C(=O)Nc2cc(C(F)(F)F)c(Cl)cn2)s1
Potency [1]: inactive | Potency [2]: inactive | Potency [3]: inactive

C=CC(=O)Nc1cccc(Sc2nc(Nc3ccc(N4CCN(C)CC4)cc3)ncc2Cl)c1
Potency [1]: inactive | Potency [2]: inactive | Potency [3]: inactive

CNC1CCC(N(Cc2cccc(-c3ccncc3)c2)C(=O)c2sc3ccccc3c2Cl)CC1 (centres undefined)
Potency [1]: inactive | Potency [2]: inactive | Potency [3]: inactive

CCC(=O)N1CCN(c2ccc(-n3c(=O)ccc4cnc5ccc(-c6cnc7ccccc7c6)cc5c43)cc2C(F)(F)F)CC1
Potency [1]: inactive | Potency [2]: inactive | activity change, negative = inhibition [3]: 2.1% [at 11.6 µM] (inactive)

Cc1nc2c([nH]1)CCN(C(=O)c1ccc(NC(=O)c3ccccc3-c3ccccc3)cc1)c1ccccc1-2
Potency [1]: inactive | Potency [2]: inactive | Potency [3]: inactive

O=C(O)CCNc1cc(N2CCc3ccccc3CC2)nc(-c2ccccn2)n1
Potency [1]: inactive | Potency [2]: inactive | Potency [3]: inactive

Cc1ccc2c(c1)C(=O)[C@]1(O)CCN(c3ccccc3)C1=N2
Potency [1]: inactive | Potency [2]: inactive | Potency [3]: inactive

NC1(C(=O)N[C@@H](CCO)c2ccc(Cl)cc2)CCN(c2ncnc3[nH]ccc23)CC1
Potency [1]: inactive | Potency [2]: inactive | Potency [3]: inactive

CCCCC(F)(F)[C@@]1(O)CC[C@H]2[C@H](CC(=O)[C@@H]2CCCCCCC(=O)O)O1
Potency [1]: inactive | Potency [2]: inactive | Potency [3]: inactive

Cc1ccc2c(c1)c1c(n2CCc2ccc(C)nc2)CCN(C)C1
Potency [1]: inactive | Potency [2]: inactive | Potency [3]: inactive

CCN1CCC(n2cc(CNc3cc(Cl)c4ncc(C#N)c(Nc5ccc(F)c(Cl)c5)c4c3)nn2)CC1
Potency [1]: 1.15 µM (active) | Potency [2]: inactive | Potency [3]: inactive

CC[C@H](CC#N)OC(=O)N[C@@H](C)c1cccc(NC(=O)Nc2ccc(-c3cnco3)c(OC)c2)c1
Potency [1]: inactive | Potency [2]: inactive | Potency [3]: inactive

CN1C(=O)C(Cc2c[nH]c3ccccc23)NC1=S (centres undefined)
Potency [1]: inactive | Potency [2]: inactive | Potency [3]: inactive

CN1CCC(COc2cnc(-c3cccc(Cn4nc(-c5cccc(C#N)c5)ccc4=O)c3)nc2)CC1
Potency [1]: inactive | Potency [2]: inactive | Potency [3]: inactive

O=C(CCCN1CCN(c2ccc(F)cc2)CC1)NC1c2ccccc2CSc2ccccc21 (centres undefined)
Potency [1]: inactive | Potency [3]: inactive

Cc1cc(-c2ncc(CC(=O)Nc3ccc(-c4cnccn4)cn3)cc2C)ccn1
Potency [1]: inactive | Potency [3]: inactive

COc1cc2nccc(Oc3ccc(NC(=O)Nc4cc(C)on4)c(Cl)c3)c2cc1OC
Potency [1]: inactive | Potency [2]: inactive | Potency [3]: inactive

N#Cc1ccc(Oc2ccc3c(c2)COB3O)cc1
Potency [1]: inactive | Potency [2]: inactive | Potency [3]: inactive

CN(C)c1ccc(-c2nc3ncc(Cl)c(N4CCN(CC(=O)Nc5nccs5)CC4)c3[nH]2)cc1
Potency [3]: inactive

CC1=C[C@@H]2[C@@H]([C@@H](O)C[C@@]3(C)[C@H]2C[C@@H](C)[C@]3(O)C(=O)CO)[C@@]2(C)Cc3cnn(-c4ccccc4)c3C=C12
Potency [1]: inactive | Potency [3]: inactive

CC1(COc2ccc3c(c2)ncn3-c2ccc3cccc(N4CCC(N)CC4)c3n2)COC1
Potency [1]: inactive | Potency [2]: inactive | Potency [3]: inactive

CC(C)(C)c1nc(-c2cccc(NS(=O)(=O)c3c(F)cccc3F)c2F)c(-c2ccnc(N)n2)s1
Potency [1]: inactive | Potency [2]: inactive and 12.8 µM (active) and 11.2 µM (active) | Potency [3]: inactive

NC(=O)c1noc([C@H](CCCC2CCCCC2)CC(=O)NO)n1
Potency [1]: inactive | Potency [2]: inactive | Potency [3]: inactive

O=C(c1ccc(C(=O)N2CCC(N3CCCC3)CC2)c(Nc2ccccc2)c1)N1CCC(N2CCCC2)CC1
Potency [1]: inactive | Potency [2]: inactive | Potency [3]: inactive

C[C@@H](N)c1ccc(C(=O)Nc2ccnc3[nH]ccc23)cc1
Potency [1]: inactive | Potency [2]: inactive | Potency [3]: inactive

CN1CCN(c2cccc(Nc3nc4c(-c5ccc(S(C)(=O)=O)cc5)cccn4n3)c2)CC1
Potency [1]: inactive | Potency [2]: inactive | Potency [3]: inactive

COc1nccc(-c2c(-c3ccc(F)cc3)ncn2C2CCC(O)CC2)n1 (centres undefined)
Potency [1]: inactive | Potency [2]: inactive | Potency [3]: inactive

CCNC(=O)c1noc(-c2cc(C(C)C)c(O)cc2O)c1-c1ccc(CN2CCOCC2)cc1
Potency [1]: inactive | Potency [2]: inactive | Potency [3]: inactive

CCc1cccc(CC)c1NC(=O)N1Cc2[nH]nc(NC(=O)c3ccc(N4CCN(C)CC4)cc3)c2C1
Potency [1]: inactive | Potency [2]: inactive | Potency [3]: inactive

COc1ccc(-c2cc3nccn3c(Nc3ncccc3C(N)=O)n2)cc1OC
Potency [1]: inactive | Potency [2]: inactive | Potency [3]: inactive

O=C(Nc1cccc(C(F)(F)F)c1)Nc1cc(S(=O)(=O)NC2CC2)ccc1-c1ccsc1
Potency [1]: inactive | Potency [2]: inactive | Potency [3]: inactive

CC(C)(OCc1nn(Cc2ccccc2)c2ccccc12)C(=O)O
Potency [1]: inactive | Potency [2]: inactive | Potency [3]: inactive

CN(C)CCOc1cc(-c2cn[nH]c2)ccc1NC(=O)C1COc2ccccc2O1 (centres undefined)
Potency [1]: inactive | Potency [2]: inactive | Potency [3]: inactive

O=C1C(c2c(O)[nH]c3ccccc23)=Nc2ccccc21
Potency [1]: inactive | Potency [2]: inactive | Potency [3]: inactive

O=C(Nc1ccc(OC(F)(F)F)cc1)c1sccc1NCc1ccnc2ccccc12
Potency [2]: inactive

COc1ccc(CCC(=O)Nc2nc3ccc(Cl)cc3s2)cc1OC
Potency [1]: inactive | Potency [2]: inactive | Potency [3]: inactive

Cc1ccc(C2=Nc3ccc(Cl)cc3OC2)cc1
Potency [2]: inactive

NS(=O)(=O)c1ccc(Nc2nc(OCC3CCCCC3)c3[nH]cnc3n2)cc1
Potency [1]: inactive | Potency [3]: inactive

CNC(=O)c1c(-c2ccc(F)cc2)oc2cc(N(CCO)S(C)(=O)=O)c(C3CC3)cc12
Potency [1]: inactive | Potency [3]: inactive

C[C@@]1(C(=O)Nc2ccc(F)nc2)CCCN1c1nc(Nc2cc(C3CC3)[nH]n2)c2cccn2n1
Potency [3]: inactive

NC(=O)c1ccc(N(C(N)=O)c2c(F)cccc2F)nc1-c1ccc(F)cc1F
Potency [1]: inactive | Potency [2]: inactive | Potency [3]: inactive

COc1ccc(-c2nc3ccc(C4=NNC(=O)CC4C)cc3[nH]2)cc1 (centres undefined)
Potency [1]: inactive | Potency [3]: 10.7 µM (active)

Cc1cc2c(cc1C1(c3ccc(C(=O)O)cn3)CC1)C(C)(C)CCC2(C)C
Potency [1]: inactive | Potency [2]: inactive | Potency [3]: inactive

CN1c2ccccc2C(=O)N2CCc3c([nH]c4ccccc34)C21 (centres undefined)
Potency [1]: inactive | Potency [3]: inactive

COc1nccc(-c2c(-c3ccc(F)cc3)ncn2C2CCNCC2)n1
Potency [1]: inactive | Potency [3]: inactive

C[C@@]1(c2cc(-c3cncnc3)c(F)cc2F)CCSC(N)=N1
Potency [1]: inactive | Potency [2]: inactive | Potency [3]: inactive

CNc1nc(Nc2ccc(C(=O)N3CCOCC3)cc2OC)ncc1Cl
Potency [1]: inactive | Potency [2]: inactive | Potency [3]: inactive

C=C1c2cccc(O)c2C(O)=C2C(=O)[C@@]3(O)C(O)=C(C(N)=O)C(=O)[C@@H](N(C)C)[C@@H]3[C@@H](O)[C@H]12
Potency [2]: 11.4 µM (active)

CN1CCc2c(n(Cc3ccc(C(=O)NO)cc3)c3ccccc23)C1
Potency [1]: inactive | Potency [2]: inactive | Potency [3]: inactive
